We go through 17 molecules from PubChem BioAssay (EPA / NIEHS).

SMILES strings stand for the structures. The source made the active and inactive calls. The calls were made as follows: active = hit-call score of the fitted dose curve at least 0.9, where 1 is the maximum; inactive = score below 0.9.

Assay [1] can be described thus: ATG_EGR_CIS: Attagene CIS-FACTORIAL HepG2 Assay for human Early Growth Response 1 (EGR1) (AID 2282938). To be noted: HepG2 Attagene CIS-FACTORIAL EGR reporter mRNA; actives raise or lower the signal. Summed up: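 HepG2, transient MRTU transfection (cis promoters), 24 h compound. RNA → RT (oligo-dT) → PCR → 6-FAM labelling → HpaI cut → CE fluorescence. Bidirectional fit, DMSO baseline.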

A short description of assay [2]: ATG_M_19_CIS: Attagene CIS-FACTORIAL HepG2 Assay for M19 Transcription Factor (Internal Marker) (AID 2282939). The note with it: HepG2 Attagene CIS-FACTORIAL M19 internal marker reporter; actives raise or lower the signal. An outline of the steps:
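Transfect HepG2 with MRTU reporter library → dose chemical, 24 h → isolate total RNA, reverse-transcribe with oligo(dT) → PCR, 6-FAM label, HpaI cut (2 h, 37 C) → capillary electrophoresis. Bidirectional fit vs DMSO.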

Assay [3] can be described thus: ATG_ERE_CIS: Attagene CIS-FACTORIAL HepG2 Assay for Estrogen Response Element (ERE) (AID 2282940). To be noted: HepG2 ERE cis-reporter, Attagene RNA transcript; actives raise or lower the signal. An outline of the steps: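 Transient MRTU transfection of human HepG2; cis-element promoters; 24 h dosing; total RNA → RT (oligo dT) → PCR → 6-FAM primer extension → HpaI digest → CE fluorescence. Bidirectional fit, DMSO baseline.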

Assay [4] in a line: ATG_Ets_CIS: Attagene CIS-FACTORIAL HepG2 Assay for human Erythroblast Transformation Specific (ETS) (AID 2282941). The note with it: HepG2 ETS cis-reporter transcription, actives raise or lower the signal. An outline of the steps:
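Human HepG2 hepatoma cells were transiently transfected with promoter-driven reporter constructs and treated for 24 hours. Reporter transcripts were quantified by RT-PCR with fluorescent primer extension; bidirectional curve fitting used DMSO as reference.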

The target in assay [5] is Hepatocyte nuclear factor 3-beta (Homo sapiens) (UniProt Q9Y261). The experiment in a line: ATG_FoxA2_CIS: Attagene CIS-FACTORIAL HepG2 Assay for human Forkhead box A2 (FOXA2) (AID 2282942). To be noted: HepG2 cis-reporter transcription factor activity, 24 h; actives raise or lower the signal. An outline of the steps: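 Cells: HepG2, transient multiplex reporter transfection. Exposure 24 h. Detection: reporter-specific RT-PCR, fluorescent labelling, restriction digest, capillary electrophoresis. Analysis: bidirectional curve fit, DMSO as negative control.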
Chain of Hepatocyte nuclear factor 3-beta (Homo sapiens) (Q9Y261 whole entry, looked up): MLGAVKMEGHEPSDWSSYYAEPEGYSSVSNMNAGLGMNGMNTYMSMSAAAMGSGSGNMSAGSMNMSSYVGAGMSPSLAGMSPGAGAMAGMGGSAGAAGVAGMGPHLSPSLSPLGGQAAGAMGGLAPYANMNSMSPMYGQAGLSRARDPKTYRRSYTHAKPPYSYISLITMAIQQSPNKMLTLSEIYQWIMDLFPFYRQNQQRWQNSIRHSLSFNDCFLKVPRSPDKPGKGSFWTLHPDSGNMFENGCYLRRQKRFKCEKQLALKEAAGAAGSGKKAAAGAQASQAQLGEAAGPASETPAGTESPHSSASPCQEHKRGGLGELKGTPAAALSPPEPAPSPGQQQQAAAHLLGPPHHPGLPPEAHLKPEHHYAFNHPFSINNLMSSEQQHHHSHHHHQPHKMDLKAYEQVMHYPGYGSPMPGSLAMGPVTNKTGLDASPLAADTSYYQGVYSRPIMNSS

Assay [6] in a line: ATG_FoxO_CIS: Attagene CIS-FACTORIAL HepG2 Assay for human Forkhead box O (FoxO) (AID 2282943). The note with it: HepG2 Attagene cis-reporter, FoxO element, mRNA; actives raise or lower the signal. An outline of the steps: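 HepG2, transient MRTU transfection (cis element, endogenous TFs). Dose 24 h. TriZol RNA → oligo(dT) RT → PCR → 6-FAM primer extension → HpaI cut → CE. Gain/loss vs DMSO.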

Assay [7] is described as follows: ATG_GATA_CIS: Attagene CIS-FACTORIAL HepG2 Assay for human GATA Binding Protein (AID 2282944). To be noted: HepG2 GATA cis-element reporter, Attagene multiplex mRNA; actives raise or lower the signal. Summed up:
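Transient MRTU transfection, HepG2, 24 h compound exposure. Total RNA → oligo(dT) RT → PCR → 6-FAM primer extension → HpaI cut → CE. Bidirectional fit vs DMSO.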

Assay [8] is described as follows: ATG_GLI_CIS: Attagene CIS-FACTORIAL HepG2 Assay for human Zinc Finger Protein GLI1 (AID 2282945). To be noted: HepG2, Attagene cis-factorial reporter mRNA, GLI element; actives raise or lower the signal. An outline of the steps:
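Bidirectional curve fits relative to DMSO, using reporter mRNA levels from RT-PCR plus capillary electrophoresis. Cells were HepG2 transiently carrying cis-regulated reporter constructs, harvested 24 h after dosing.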

The nature of assay [9]: ATG_GRE_CIS: Attagene CIS-FACTORIAL HepG2 Assay for human Glucocorticoid Response Elements (GRE) (AID 2282947). To be noted: HepG2 GRE cis-reporter, Attagene multiplex mRNA; actives raise or lower the signal. Summed up: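 Transient MRTU transfection of human HepG2 liver cells; cis-regulated reporters report endogenous factors. 24 h dosing → RNA isolation → RT-PCR → 6-FAM primer extension → HpaI cut → CE fragment analysis. Bidirectional fit, DMSO negative control.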

The target of assay [10] is Bile acid receptor (Homo sapiens) (UniProt Q96RI1). The experiment in a line: ATG_IR1_CIS: Attagene CIS-FACTORIAL HepG2 Assay for human Nuclear Receptor Subfamily 1 Group H Member 4 (NR1H4), IR1 submotif (AID 2282946). The note with it: IR1 reporter transcription, actives raise or lower the signal. An outline of the steps:
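Cells (human HepG2) carry transiently transfected cis-promoter reporter transcription units. Compounds are incubated 24 h, total RNA is reverse-transcribed and amplified, and labelled fragments are resolved by capillary electrophoresis. Curves use DMSO as baseline.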

The AC50 is the midpoint of the concentration-response curve, whichever way the signal moves.

Chain of Bile acid receptor (Homo sapiens) (Q96RI1 whole entry, looked up, the tested form may be a part): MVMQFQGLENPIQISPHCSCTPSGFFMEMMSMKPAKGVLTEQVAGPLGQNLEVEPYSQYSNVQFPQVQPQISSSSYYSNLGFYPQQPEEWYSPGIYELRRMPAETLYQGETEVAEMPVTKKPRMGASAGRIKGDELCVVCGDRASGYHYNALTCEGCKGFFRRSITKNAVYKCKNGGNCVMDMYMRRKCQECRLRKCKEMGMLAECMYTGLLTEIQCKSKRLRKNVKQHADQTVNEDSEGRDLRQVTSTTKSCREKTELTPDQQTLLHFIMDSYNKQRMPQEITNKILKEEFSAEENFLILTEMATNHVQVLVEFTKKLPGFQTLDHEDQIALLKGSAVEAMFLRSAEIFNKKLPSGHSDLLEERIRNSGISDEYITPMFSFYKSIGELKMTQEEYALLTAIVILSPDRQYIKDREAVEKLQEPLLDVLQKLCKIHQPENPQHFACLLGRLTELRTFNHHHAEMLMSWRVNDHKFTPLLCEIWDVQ

As to `COc1ccccc1OC`, the result in assay [1], in assay [2], in assay [3], in assay [4], in assay [5] and in assay [6] was inactive. The molecule was called inactive in assay [7], in [8] and in assay [9].

For `CC(C)c1cccc(C(C)C)c1O`, the call in assay [1], in assay [2], in assay [3], in assay [4], in [5] and in assay [6] was inactive. Besides, in assay [8], the outcome was inactive.

On to `CC(Br)C(=O)O` (stereo not drawn), for which the result in assay [1], in assay [2], in [3], in [4], in [5] and in [6] was inactive. In addition, the outcome in assay [7], in [8] and in assay [9] was inactive.

In the case of `Nc1ccc(N=Nc2ccc(-c3ccc(N=Nc4c(S(=O)(=O)O)cc5cc(S(=O)(=O)O)c(N=Nc6ccccc6)c(O)c5c4N)cc3)cc2)c(N)c1`, the call in assay [1], in [2], in assay [4], in assay [5], in [6] and in assay [7] was inactive. For the same molecule, the call in [8] and in [9] was inactive. For the same molecule, the AC50 in assay [3] is 24.8 µM (active).

Regarding `COC(=O)c1sccc1S(=O)(=O)NC(=O)Nc1nc(C)nc(OC)n1`, the molecule was classed as inactive in assay [1], in assay [2], in assay [4], in assay [5], in assay [6] and in assay [7]. Besides, the call in [8] and in assay [9] was inactive. The AC50 in [3] was 47.4 µM (active).

With `Cc1ccccc1C(=O)Nc1cccc(OC(C)C)c1`, the molecule was called inactive in [1], in [2], in [3], in [4], in assay [5] and in [6]. In addition, the result in assay [7], in [8] and in assay [9] was inactive.

As for `Clc1nc(Cl)nc(Cl)n1`, the outcome in [1], in assay [2], in [3], in [4], in [5] and in assay [6] was inactive. Moreover, the result in assay [7], in assay [8] and in assay [9] was inactive.

With `CCOC(=O)Nc1cccc(OC(=O)Nc2ccccc2)c1`, the call in assay [1], in assay [2], in assay [3], in [4], in [5] and in assay [6] was inactive. The molecule was called inactive in [7], in [8] and in [9].

As for `CNC`, the outcome in assay [1], in assay [2], in assay [3], in [4], in assay [5] and in assay [6] was inactive. In addition, the molecule was called inactive in assay [7], in assay [8] and in [9].

Regarding `CC(C)OC(=O)Nc1ccccc1`, the call in assay [1], in assay [2], in assay [3], in assay [4], in assay [5] and in [6] was inactive. The result in assay [8] was inactive.

For `BrCCBr`, the molecule was classed as inactive in assay [1], in assay [2], in assay [3], in [4], in assay [5] and in assay [6]. The outcome in assay [7], in assay [8] and in assay [9] was inactive.

On to `CCOP(=S)(OCC)SCSP(=S)(OCC)OCC`, for which the molecule was classed as inactive in assay [1], in assay [2], in assay [4], in assay [5], in [6] and in [7]. Besides, the molecule was classed as inactive in [8] and in assay [9]. Further, the AC50 in [3] was 6.47 µM (active).

Turning to `N#Cc1ccccn1`, the result in [1], in [2], in [3], in [4], in [5] and in [6] was inactive. In addition, the molecule was classed as inactive in assay [8].

Turning to `NC(=O)O`, the result in assay [1], in assay [2], in assay [3], in [4], in assay [5] and in assay [6] was inactive. The molecule was classed as inactive in [8].

Consider `CCOC(=O)/C=C(C)/C=C/C[C@@H](C)CCCC(C)C`, for which the AC50 is 158 µM (active) in assay [1]; 157 µM (active) in assay [2]; 149 µM (active) in [8]; 41 µM (active) in assay [10]; 74.7 µM (active) in [9]. Further, the call in assay [3], in assay [4], in assay [5] and in assay [6] was inactive.

Take `CC(=O)C=C(C)C`: the call in assay [1], in assay [2], in [3], in assay [4], in assay [5] and in [6] was inactive. For the same molecule, the outcome in assay [8] and in assay [9] was inactive.

In the case of `O=c1[nH]c(=O)[nH]c(=O)[nH]1`, the result in [1], in assay [2], in assay [4], in assay [5], in [6] and in assay [7] was inactive. Besides, the molecule was classed as inactive in assay [8] and in assay [9].
